The panel holds about 83,000 compounds, 20% with a hit somewhere; the sample as a whole holds those more often.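 The test compound was applied at a single concentration to cells in 96-well plates for 48 hours, and percent growth was recorded.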 Unmarked numbers belong to inactive results. Calls of active or inactive are those of the source. How the source made its calls: active means growth percent below 10; inactive means the rest.
Experiments:
Test in all cases: NCI-60 one-dose screen, 48 h (100 = growth as untreated, 0 = no growth, -100 = all killed)
Details in all cases: 10 µM unless noted
DU-145 prostate = test system: DU-145 prostate
K-562 leukemia = test system: K-562 leukemia
MALME-3M melanoma = test system: MALME-3M melanoma
MDA-MB-231 breast = test system: MDA-MB-231 breast
RXF 393 renal = test system: RXF 393 renal
SF-268 CNS = test system: SF-268 CNS
SF-295 CNS = test system: SF-295 CNS
SF-539 CNS = test system: SF-539 CNS
UACC-257 melanoma = test system: UACC-257 melanoma
M14 melanoma = test system: M14 melanoma

Row | SMILES | growth (DU-145 prostate) | growth (K-562 leukemia) | growth (MALME-3M melanoma) | growth (MDA-MB-231 breast) | growth (RXF 393 renal) | growth (SF-268 CNS) | growth (SF-295 CNS) | growth (SF-539 CNS) | growth (UACC-257 melanoma) | growth (M14 melanoma)
1 | COc1ccc(-c2cc(NC(=O)Nc3ccc(O)cc3)no2)cc1 | 66.7% | 29.2% | 78% | 67.5% | 90.9% | 62.2% | 58.9% | 69.5% | 84.6% | 35.1%
2 | COc1ccc2c(c1)C(=O)/C(=C/c1cccc(OCC(=O)Nc3nc4c(s3)CCCC4)c1)O2 | 32.9% | -46.8% (active) | -67.6% (active) | 23.5% | -43.8% (active) | -26.9% (active) | 52.1% | -83.2% (active) | -22.4% (active) | -27.4% (active)
3 | O=C(COc1cccc(/C=C2/Oc3ccccc3C2=O)c1)Nc1nccs1 | 104% | 43.3% | -71% (active) | 66.1% | 2.9% (active) | 30.3% | 203% | 64.7% | 89.4% | 99.7%
4 | COc1ccc(/C=N\NC(=O)CN2CCN(c3cc4c(cc3F)c(=O)c(C(=O)N/N=C/c3ccc(OC)cc3)cn4C3CC3)CC2)cc1 | 91.6% | 71.7% | 85.2% | 85.7% | 83.3% | 76.7% | 91.3% | 83% | 91.6% | 92.1%
5 | CN1CCN(Cc2ccc(NC(=O)c3[nH]ncc3Nc3ccnc4ccsc34)cc2)CC1 | 14.7% | 26.5% | 60.6% | 12.6% | -44.9% (active) | 20.3% | 56.6% | 2.32% (active) | 85.7% | 48.9%
6 | CCN(CC)CC(O)c1cc(-c2ccc(Cl)cc2)nc2c(C)c(Cl)ccc12 (configuration not stated) | -71.1% (active) | -75.3% (active) | -64% (active) | -82.2% (active) | -86.4% (active) | -29.5% (active) | -76.8% (active) | -98.6% (active) | -80.8% (active) | -98.5% (active)
7 | CSc1ncnc2c1ncn2C1CCCO1 (configuration not stated) | 127% | 91.2% | 93.6% | 110% | 131% | 115% | 104% | 103% | 124% | 109%
8 | C=C1C(=O)O[C@H]2[C@H]1CC/C(Cn1cc(Cn3ccc4cc(Cl)ccc43)nn1)=C\CC[C@@]1(C)O[C@@H]21 | 4.94% (active) | -29.2% (active) | -67.1% (active) | -51.8% (active) | -72.2% (active) | 18.4% | 73.5% | -88.6% (active) | 28.8% | -4.18% (active)
9 | Brc1cccc(-c2nc(-c3ccc4c(c3)OCCO4)co2)c1 | 88.2% [25 µM] | 18.5% [25 µM] | 50.2% [25 µM] | 47.5% [25 µM] | 66.2% [25 µM] | 73.6% [25 µM] | 52.4% [25 µM] | 52.2% [25 µM] | 87.3% [25 µM] | 46% [25 µM]
10 | CCCCCC(=O)Oc1ccc(/C(=C(\C)c2ccccc2)c2ccc(OCCN(CC)CC)cc2)cc1 | 103% | 12.2% | 65.3% | 84.8% | 66.9% | 71.5% | 79.5% | 46.8% | 7.01% (active) | 8.98% (active)
11 | O=C1/C(=C/c2ccc(F)cc2)CN(C(=O)CCN2CCC(=NO)CC2)C/C1=C\c1ccc(F)cc1 | -28% (active) | 5.22% (active) | -22.4% (active) | -55.6% (active) | -81% (active) | -23% (active) | -28.9% (active) | -63% (active) | -19.1% (active) | -10.6% (active)
12 | CC(=O)Nc1ccc2c(c1)c(NC(C)=O)nn2C(=O)Nc1ccc(Cc2ccccc2)cc1 | 83% | 18.2% | 86.5% | 69.9% | 92.6% | 46.6% | 54% | 80.9% | 87.2% | 63%
13 | COc1ccc(S(=O)(=O)NCCNc2nccc(-c3c(-c4cccc(N)c4)nc4sccn34)n2)cc1 | 105% | 88.9% | 101% | 104% | 107% | 99.7% | 99.2% | 110% | 102% | 102%
14 | CC(C)n1cc2c(N)ncnc2n1 | 128% | 98.5% | 86.3% | 109% | 115% | 106% | 102% | 105% | 121% | 107%
15 | CNC(=O)c1cc(Oc2ccc3nc(NC(=O)Nc4ccc(CN5CCOCC5)c(C(F)(F)F)c4)sc3c2)ccn1 | 31.5% | 5.93% (active) | 8.17% (active) | 28.8% | 44.6% | 34.9% | 11% | 16.5% | 18% | 23.2%
16 | O=C(O)c1ccc2c(c1Sc1ccccc1)C(=O)c1ccccc1C2=O | 107% | 112% | 83.4% | 90.1% | 98.6% | 101% | 91.3% | 84.5% | 96.3% | 107%
17 | CS(=O)(=O)c1ccc(-c2cnc3ccc(-c4cccc(S(C)(=O)=O)c4)nn23)cc1 | 27.9% | 46.9% | 35.3% | 49.4% | 9.52% (active) | 36.3% | 53.7% | 24% | 58.1% | 42.8%
18 | C=C1C(=O)O[C@H]2[C@H]1CC/C(Cn1cc(Cc3c[nH]c4ccccc34)nn1)=C\CC[C@@]1(C)O[C@@H]21 | 20% | -12.9% (active) | -40.6% (active) | 1.06% (active) | -33.3% (active) | 35.1% | 79.3% | -55.4% (active) | 43.8% | 10.2%
19 | COc1ccc(CCN2CC=Cn3c2nc2ccccc2c3=O)cc1 | 7.97% (active) | 10.8% | 63.2% | 18.8% | 36.7% | 35.7% | 17.2% | -34.1% (active) | 80.3% | 16.4%
20 | Cc1ccc2c(c1)C(=O)/C(=C/c1ccc(OCC(=O)c3ccccc3)cc1)O2 | 107% | 106% | 114% | 84% | 89% | 101% | 78.8% | 92.9% | 90.1% | 95.8%
21 | C/C=C/C(N)=O | 106% | 109% | 99.7% | 108% | 108% | 104% | 106% | 101% | 108% | 95.5%
22 | CCN(CC)Cc1cc(Nc2c3ccc(Cl)cc3nc3c(C)cccc23)ccc1O | 2.09% (active) | -31% (active) | -87% (active) | -48.6% (active) | -74.3% (active) | -79.8% (active) | -43.6% (active) | -96.5% (active) | -85.2% (active) | -88.5% (active)
23 | CC[C@H](CO)Nc1nc(NCc2ccccc2)n2ncc(C(C)C)c2n1 | 7.53% (active) | 2.92% (active) | -17% (active) | 8.97% (active) | -13.9% (active) | 5.86% (active) | 0.519% (active) | -46% (active) | 24.2% | 8.94% (active)
24 | O=C(/C=C\c1cccc([N+](=O)[O-])c1)c1ccccc1 | 59% | 180% | 36.6% | 104% | 14.9% | 25.8% | 89.9% | 85.4% |  | 26.8%
25 | Fc1ccc(Cc2ccc(F)cc2)cc1 | 113% | 96.7% | 106% | 107% | 118% | 101% | 113% | 102% | 108% | 106%
26 | Nc1cccc(NC(=O)C(=O)Nc2cccc(N)c2)c1 | 107% | 95.3% | 141% | 104% | 87.5% | 101% | 98.1% | 111% |  | 87.4%
27 | Nc1nc2c(c3ncccc13)C(c1ccc(Cl)c(Cl)c1)Cc1ncccc1-2 (configuration not stated) | 35.5% | 11% | 47.1% | 28.9% | -25.4% (active) | 44.8% | 1.19% (active) |  | 35.4% | 20%
28 | Nc1cc2ccncc2c2ccccc12 | 75.4% | 112% | 97.6% | 64.1% | 81.5% | 75.6% | 69.3% | 79.1% | 103% | 94.7%

From PubChem BioAssay (NCI)
